Measurements published in PubChem BioAssay.

test system: wheat germ agglutinin (Triticum aestivum), Alexa647-labelled; assay: wheat germ agglutinin binders on compound microarrays, profiling panel, artefact control for SMM control-protein annotation, biochemical, small-molecule microarray, 635/667 nm fluorescence (AID 1140); details: WGA-A647 binding, 635 nm fluorescence, higher = more signal;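 also: score merges 667 nm feature emission with signal to noise over triplicate slides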

**Q.** `CCCCN1CC=CC23O[C@@H]4C=CCOC(=O)[C@@H]4[C@H]2C(=O)N(CCO)[C@@H]3C1=O` (stereo not given in full) was tested. Which composite z-score did it give?
**A.** -1.29

**Q.** Which composite z-score does the source give for `C=CC[C@@]12N=C(c3ccc(OCCCO)cc3)O[C@@H]1c1ccccc1N(Cc1ccccc1)C2=O` here?
**A.** 1.04

**Q.** How did the composite z-score turn out when `COCCOC(=O)N1C(=O)[C@@]2(c3cc(C#CCC(C(=O)OC)C(=O)OC)ccc31)[C@H](C(N)=O)[C@H]1C(=O)O[C@H](c3ccccc3)[C@H](c3ccccc3)N1[C@@H]2c1ccc(OCCO)cc1` was run?
**A.** 0.762

**Q.** For `CCOC(=O)C1=C(C(=O)OCC)N(S(=O)(=O)CC[Si](C)(C)C)[C@H](c2ccccc2)CC1`, which composite z-score is on record?
**A.** 1.1

**Q.** With `COC(=O)C1=CC(CCCO)=CC(c2ccc(CN3CCCC3)cc2)N(Cc2sc3ccccc3c2Cl)C=C1C(=O)OC` (stereo not given) as the compound, how does the composite z-score read?
**A.** 1.34

**Q.** `C=CCNC(=O)[C@@H]1[C@H]2C(=O)O[C@H](c3ccccc3)[C@H](c3ccccc3)N2[C@H](c2ccc(O)cc2)[C@@]12C(=O)Nc1ccc(C#CC3(O)CCCCCC3)cc12` was tested. Which composite z-score did it give?
**A.** -0.321

**Q.** How did the composite z-score turn out when `NC(=O)NCC#Cc1ccc2c(c1)[C@]1(C(=O)N2)[C@H](C(=O)Nc2nc3ccccc3s2)[C@H]2C(=O)O[C@H](c3ccccc3)[C@H](c3ccccc3)N2[C@@H]1c1ccc(OCCO)cc1` was run?
**A.** 0.441

**Q.** Which composite z-score does the source give for `COCCOC(=O)N1C(=O)[C@@]2(c3cc(C#CC4(O)CCCCCC4)ccc31)[C@H](c1ccccc1OCCO)N1[C@H](c3ccccc3)[C@H](c3ccccc3)OC(=O)[C@H]1[C@@H]2C(=O)N1CCCCCCC1` here?
**A.** 1.29

**Q.** With `COCCOC(=O)N1C(=O)[C@@]2(c3cc(C#CCCO)ccc31)[C@H](C(=O)N1CCc3cc(OC)c(OC)cc3C1)[C@H]1C(=O)O[C@H](c3ccccc3)[C@H](c3ccccc3)N1[C@@H]2c1ccccc1OCCO` as the compound, how does the composite z-score read?
**A.** 0.603

**Q.** How did the composite z-score turn out when `[N-]=[N+]=NCc1ccccc1[C@H]1OC(c2ccc(OCCCO)cc2)=N[C@@]1(Cc1ccccc1)C(=O)N1CCOCC1` was run?
**A.** 0.723

**Q.** How did the composite z-score turn out when `C=CCOC(=O)[C@H]1[C@@H]2C(=O)O[C@@H](c3ccccc3)[C@@H](c3ccccc3)N2[C@@H](c2ccc(OCCOC(=O)[C@@H]3C[C@@H]4C(=O)N[C@@H](CC(C)C)C(=O)N4[C@@H]3c3ccc(O)cc3)cc2)[C@]12C(=O)Nc1ccc(I)cc12` was run?
**A.** 0.902

**Q.** `COCCOC(=O)N1C(=O)[C@@]2(c3cc(C#CCC(C(=O)OC)C(=O)OC)ccc31)[C@H](C(=O)N1CCc3cc(OC)c(OC)cc3C1)[C@H]1C(=O)O[C@H](c3ccccc3)[C@H](c3ccccc3)N1[C@@H]2c1ccc(O)cc1` was tested. Which composite z-score did it give?
**A.** 1.05

**Q.** For `O=C1c2ccccc2[C@@]2(Cc3ccccc3N(Cc3ccccc3)C2=O)[C@H](c2ccc(CO)cc2)N1Cc1ccccc1`, which composite z-score is on record?
**A.** 0.168

**Q.** `CN(C)CCCC[C@@H]1NC(=O)[C@@H]2C[C@H](C(=O)NCCCCCCNC(=O)CS)[C@H](c3cccc(OCCO)c3)N2C1=O` was tested. Which composite z-score did it give?
**A.** 0.235

**Q.** With `CCCC[C@H]1OB(O)C[C@H]2C1=C(COC)C[C@H]1C(=O)C=CC(=O)[C@H]12` as the compound, how does the composite z-score read?
**A.** 0.106

**Q.** For `C=C(/C(=C/C[C@@H](OC(C)=O)c1ccccc1OCCO)c1cc(C(=O)OC)ccc1OC)C(C)C`, which composite z-score is on record?
**A.** 0.368

**Q.** Which composite z-score does the source give for `C=C(CCCC)/C(=C/C[C@H](OC(C)=O)c1cccc(OCCO)c1)c1cc(C(=O)OC)ccc1OC` here?
**A.** 0.635

**Q.** Which composite z-score does the source give for `CN(C)CCCC[C@@H]1NC(=O)[C@@H]2C[C@H](C(=O)NCc3ccc(F)cc3)[C@H](c3ccc(O)cc3)N2C1=O` here?
**A.** -0.0665

**Q.** Which composite z-score does the source give for `C=CCNC(=O)[C@@H]1[C@H]2C(=O)O[C@H](c3ccccc3)[C@H](c3ccccc3)N2[C@H](c2ccccc2OCCO)[C@@]12C(=O)N(C(=O)OCCOC)c1ccc(C#CCCO)cc12` here?
**A.** 0.971

**Q.** For `C=CCC(OC(C)=O)[C@@H]1[C@@H](N(Cc2cc3ccccc3o2)C(=O)c2ccc(-c3ccccc3)cc2)c2cc(OCCCO)ccc2N1C(=O)c1ccc2ccccc2n1` (stereo not given in full), which composite z-score is on record?
**A.** -0.0535

**Q.** Which composite z-score does the source give for `COc1ccc(C#Cc2ccc3c(c2)[C@]2(C(=O)N3)[C@H](C(=O)Nc3nc4ccccc4s3)[C@H]3C(=O)O[C@H](c4ccccc4)[C@H](c4ccccc4)N3[C@@H]2c2ccc(OCCO)cc2)cc1` here?
**A.** 1.29

**Q.** `C=CCC(OC(C)=O)[C@@H]1[C@@H](N(Cc2cc3ccccc3o2)C(=O)Cc2ccc(OC)cc2)c2cc(OCCCO)ccc2N1C(=O)Cc1ccc(OC)cc1` (stereo not given in full) was tested. Which composite z-score did it give?
**A.** 0.67

**Q.** With `COCCOC(=O)N1C(=O)[C@@]2(c3cc(C#CC4(O)CCCCCC4)ccc31)[C@H](C(=O)NC[C@H](O)c1ccccc1)[C@H]1C(=O)O[C@H](c3ccccc3)[C@H](c3ccccc3)N1[C@@H]2c1ccc(O)cc1` as the compound, how does the composite z-score read?
**A.** 0.721

**Q.** `Cc1c(NC(=O)/C(C#N)=C/c2ccc(Cl)cc2)c(=O)n(-c2ccccc2)n1C` was tested. Which composite z-score did it give?
**A.** 0.794

**Q.** How did the composite z-score turn out when `CCCC=C(CCC)[C@@H](NS(=O)(=O)c1ccc(Cl)cc1)c1ccccc1` was run?
**A.** 0.303

**Q.** For `CN(C)CCCNC(=O)[C@@]1(Cc2ccccc2I)c2ccccc2C(=O)N(Cc2ccccc2)[C@H]1c1ccc(CO)cc1`, which composite z-score is on record?
**A.** -0.0325

**Q.** Which composite z-score does the source give for `CCOC(=O)C[C@H]1[C@H](OC(=O)c2ccc(-c3ccccc3)cc2)[C@@H](NC(=O)c2ccc3ccccc3c2)c2cc(OCCCO)ccc2N1C(=O)c1ccccc1` here?
**A.** 0.3

**Q.** Which composite z-score does the source give for `C=C(CCCC)C(=O)CC[C@H](OC(=O)c1cccnc1)c1ccc(CO)o1` here?
**A.** 0.791

**Q.** For `COc1ccc(C#Cc2ccc3c(c2)[C@]2(C(=O)N3)[C@H](c3ccc(OCCO)cc3)N3[C@H](c4ccccc4)[C@H](c4ccccc4)OC(=O)[C@H]3[C@@H]2C(=O)O)cc1`, which composite z-score is on record?
**A.** 0.416

**Q.** How did the composite z-score turn out when `COC(=O)[C@@]1(Cc2ccc(F)cc2)[C@H]2c3cc(C(=O)N(C)C)n(CCN4CCOCC4)c3C[C@H]2CN1C(=O)c1ccccc1` was run?
**A.** 0.331

**Q.** `CCCC[C@@H]1C[C@H]1[C@@H](NC(=O)c1ccc(C(F)(F)F)cc1)c1ccc(C(=O)OC)cc1` was tested. Which composite z-score did it give?
**A.** 0.849

**Q.** Which composite z-score does the source give for `COC(=O)[C@@]1(Cc2ccccc2)[C@@H]2[C@@H](CC(=O)[C@H]2CC(=O)C(=O)N(C)C)CN1C(=O)c1ccccc1` here?
**A.** 0.0553

**Q.** Which composite z-score does the source give for `COC(=O)[C@@]1(Cc2ccc(OC)cc2)[C@H]2c3cc(C(=O)N4CCCC4)n(CCc4ccc(OC)c(Br)c4)c3C[C@H]2CN1C(=O)c1ccccc1` here?
**A.** 0.345

**Q.** How did the composite z-score turn out when `O=C1NC(=O)C2C1C=CC(C(O)c1cccc(O)c1)N2Nc1ccc(Cl)cc1Cl` (stereo not given) was run?
**A.** 0.447

**Q.** With `C=C(COC)C(=O)CC[C@@H](OC(C)=O)c1ccc(OCCO)cc1` as the compound, how does the composite z-score read?
**A.** 0.774
